Compounds with a hit are over-represented: about 0.58% of the library has one in this group of screens.
Six1-Eya2 blk – blocks human Six1 binding to Eya2. activity change, % (concentration not given with the values). AID 651725. AlphaScreen GST-Six1/His-Eya2 binding, biochemical; stronger effect = lower value. actives 0.56% (n = 360,000); further: on the % scale 0 is the no-effect control and ±100 the full control effect
Target sequence (O00167 whole entry, looked up): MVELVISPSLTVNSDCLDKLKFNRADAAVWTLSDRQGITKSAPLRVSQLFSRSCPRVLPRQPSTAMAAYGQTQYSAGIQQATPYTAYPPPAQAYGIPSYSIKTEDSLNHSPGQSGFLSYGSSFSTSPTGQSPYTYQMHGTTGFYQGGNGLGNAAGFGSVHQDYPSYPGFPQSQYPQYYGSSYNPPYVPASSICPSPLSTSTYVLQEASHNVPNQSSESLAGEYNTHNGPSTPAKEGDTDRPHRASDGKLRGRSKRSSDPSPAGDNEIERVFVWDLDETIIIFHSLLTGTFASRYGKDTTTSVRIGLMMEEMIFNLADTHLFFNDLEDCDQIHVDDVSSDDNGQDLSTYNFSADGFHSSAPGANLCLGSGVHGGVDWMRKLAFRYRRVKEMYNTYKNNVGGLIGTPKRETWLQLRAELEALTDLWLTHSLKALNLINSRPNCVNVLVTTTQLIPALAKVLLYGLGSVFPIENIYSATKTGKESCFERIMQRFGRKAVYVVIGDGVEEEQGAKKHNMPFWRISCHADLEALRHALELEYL
Target sequence (Q15475 whole entry, looked up): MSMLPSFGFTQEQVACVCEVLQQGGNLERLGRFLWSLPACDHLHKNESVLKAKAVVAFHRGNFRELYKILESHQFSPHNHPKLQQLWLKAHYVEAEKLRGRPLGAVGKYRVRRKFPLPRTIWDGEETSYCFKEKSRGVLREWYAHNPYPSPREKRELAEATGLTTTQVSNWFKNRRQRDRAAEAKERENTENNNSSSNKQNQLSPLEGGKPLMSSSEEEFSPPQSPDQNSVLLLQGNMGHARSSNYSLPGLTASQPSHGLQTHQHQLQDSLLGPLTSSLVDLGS
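GST-Six1 + His-Eya2 (5X stock: 250/500 nM); Tris pH 8.0, 300 mM NaCl, 0.05% BSA, 0.02% Tween 20; GSH donor/Ni acceptor beads; 1 h 37 °C dark; AlphaScreen readout.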
GRP78 ERSR act – induces the endoplasmic reticulum stress response in human glioma cells | U87-MG GRP78 promoter luciferase reporter, 16 h | Potency, µM, inactives show at the highest dose activation, actives largely listed as activators | actives 0.02% (n = 420,000); active means well fitted curve in the direction sought with a large enough effect; inconclusive means small, poorly fitted or top-dose-only effect, or another doubt; inactive means no such curve, though single readings can be large; an effect the other way counts as inactive or inconclusive; further: potency means the concentration at half of the fitted maximal effect; series mostly up to about 76 µM; % of control where 0% means no effect; nearly all actives have a fitted effect of over 35% in size
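ERSR induction read as luciferase luminescence (Bright-Glo, 10 min at room temperature) in stably transfected human U87-MG glioma cells exposed to compounds for 16 h, using GRP78 as sensor.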
CtBP-E1A inh – blocks the CtBP interaction with E1A | AlphaScreen GST-E1A/His-CtBP binding, 1536-well; stronger effect = lower value | activity change, % (concentration not given with the values) | actives 0.49% (n = 340,000) | AID 651724; further: on the % scale 0 is the no-effect control and ±100 the full control effect
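Homogeneous bead-based format: GST-tagged E1A captured on glutathione donor beads, His-tagged CtBP on nickel acceptor beads; compounds precede bead addition by 2 h at 37 °C.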
Eya2 inh – blocks the phosphatase activity of human Eya2; actives 0.006% (n = 330,000); AID 488837; Potency, µM (doses to about 76.9 µM), for inactives: at the top dose activity, negative = inhibition, usual class: inhibitors; recombinant Eya2, OMFP fluorescence dephosphorylation (OMFP is methylfluorescein phosphate); further: potency means the concentration at half of the fitted maximal effect; on the % scale 0 is the no-effect control and ±100 the full control effect
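Eya2 (0.2 uM) preincubated 10 min at ambient with compound, then OMFP substrate added at 50 uM; 10 min reaction in 50 mM HEPES pH 7.5, 50 mM NaCl, 5 uM MgCl2, 0.05% BSA, 1 mM DTT. Fluorescence read at Ex 485/Em 525 nm.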
Active calls of the source: *. Unless noted, no stated cut-off is given here; in the data, active means activity change below about -65%; inconclusive means mostly about -30% to -63%; inactive means weaker than that.

`O=C(NNC(=O)C12CC3CC(CC(C3)C1)C2)c1cnccn1` gave Six1-Eya2 blk -4, GRP78 ERSR act -4%, CtBP-E1A inh 1 and Eya2 inh 6%.
Screening Cc1ccc(C(=O)Oc2ccc(/C=C3\C(=N)N4N=C(N5CCOCC5)SC4=NC3=O)cc2)cc1 returned Six1-Eya2 blk -88*, GRP78 ERSR act -1%, CtBP-E1A inh inconclusive and Eya2 inh -21%.
`Cc1cc(NC(=O)CSc2ccc3nnc(-c4cccs4)n3n2)no1` gave Six1-Eya2 blk inconclusive, GRP78 ERSR act -5%, CtBP-E1A inh -68* and Eya2 inh 21%.
Screening O=[N+]([O-])c1cc2c(cc1/C=N/n1c(-c3ccccn3)n[nH]c1=S)OCO2 returned Six1-Eya2 blk -83*, GRP78 ERSR act -5%, CtBP-E1A inh 8 and Eya2 inh 3%.
For O=C(Cn1nc(Cc2ccncc2)c2ccccc2c1=O)N1CCc2ccccc2C1 the results were Six1-Eya2 blk -19, GRP78 ERSR act -2%, CtBP-E1A inh -68* and Eya2 inh -1%.
Screening Cc1nc2sccn2c1CN1CCOc2ccc(CN3C[C@@H](C)O[C@@H](C)C3)cc2C1 returned GRP78 ERSR act -1%.
`CN(C)S(=O)(=O)c1ccc(N2CCCC2)c(C(=O)NCC(=O)Nc2ccc(F)c(F)c2)c1` gave Six1-Eya2 blk -9, GRP78 ERSR act -4%, CtBP-E1A inh 0 and Eya2 inh 9%.
`Oc1c(I)cc(I)c2cccnc12` gave Six1-Eya2 blk -67*, GRP78 ERSR act -3%, CtBP-E1A inh -73* and Eya2 inh 10%.
For O=C(c1cc(-c2ccccc2)on1)N1CCOc2ccc(CN3CCN(c4ccccn4)CC3)cc2C1 the results were GRP78 ERSR act -3%.
O=C(O)c1nn2c(C(F)(F)F)cc(-c3cccs3)nc2c1Cl was read as Six1-Eya2 blk -74*, GRP78 ERSR act 3%, CtBP-E1A inh -67* and Eya2 inh -3%.
CCCCCCCCCCCCCCCCCCN(CCCCCCCCCCCCCCCCCC)c1ccc(/C=C/c2ccc(C=O)cc2)cc1 was read as GRP78 ERSR act -5%.
For Cc1nnc(N/N=C/c2ccc(Br)cc2)n1N the results were Six1-Eya2 blk 1, GRP78 ERSR act 2%, CtBP-E1A inh inconclusive and Eya2 inh -1%.
For O=C(CCCCC(=O)NN=Cc1ccccc1O)NN=Cc1ccccc1O the results were Six1-Eya2 blk -15, GRP78 ERSR act -2% and CtBP-E1A inh -13.
`CC(C)COCc1ccc(O)c2ncccc12` gave Six1-Eya2 blk -79*, GRP78 ERSR act -4%, CtBP-E1A inh -91* and Eya2 inh 12%.
`COc1ccc(C(=O)Nc2nc(-c3ccccn3)cs2)cc1S(=O)(=O)N1CCOCC1` gave Six1-Eya2 blk -93*, GRP78 ERSR act -2% and Eya2 inh -29%.
O=C(COc1ccc2ccccc2c1)NCC(=O)N/N=C/c1ccco1 was read as Six1-Eya2 blk 0, GRP78 ERSR act -6%, CtBP-E1A inh 2 and Eya2 inh -24%.
For O=C(NCC(=O)N1CCCC1)NN=Cc1ccccc1O the results were Six1-Eya2 blk inconclusive, GRP78 ERSR act 6% and CtBP-E1A inh -77*.
Nc1ccc(C(=O)Nc2ccccc2C(=O)O)cc1 was read as Six1-Eya2 blk -26, GRP78 ERSR act -4%, CtBP-E1A inh inconclusive and Eya2 inh 7%.
For CCNc1cc2n(c(=O)n1)CCc1cc(OC)c(OC)cc1-2 the results were Six1-Eya2 blk inconclusive, GRP78 ERSR act 0%, CtBP-E1A inh -5 and Eya2 inh 9%.
For COC(=O)c1ccc(N)cc1O the results were Six1-Eya2 blk 4, GRP78 ERSR act -2%, CtBP-E1A inh -3 and Eya2 inh 9%.
CCN(CC)c1ccc2nc3ccc(N)cc3[n+](-c3ccccc3)c2c1 was read as Six1-Eya2 blk -78*, GRP78 ERSR act -11%, CtBP-E1A inh -84* and Eya2 inh -21%.
COc1cccc2c(SCC(=O)N/N=C/c3ccc(O)c(O)c3)cc(C)nc12 was read as Six1-Eya2 blk -71*, GRP78 ERSR act 3%, CtBP-E1A inh -74* and Eya2 inh -11%.
Screening Cc1cnc(-n2ncc(C(=O)NCCc3cccnc3)c2C)nc1-c1cccs1 returned GRP78 ERSR act -3%.
`COc1cc(=O)n2c(c1C(=O)NCc1ccc3c(c1)OCO3)CCN(C(=O)c1ccc(C)cc1)CC2` gave GRP78 ERSR act -5%.
Screening C=CCNc1nc(NCc2ccc(N(C)C)cc2)c2sc(-c3ccccc3)cc2n1 returned Six1-Eya2 blk -73*, GRP78 ERSR act -3% and CtBP-E1A inh -77*.

From PubChem
